These results are taken from PubChem BioAssay (NCI).

The structures appear in SMILES notation. Compounds without any hit were thinned out: in the full panel of roughly 83,000, 20% have a hit.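 The test compound was applied at a single concentration to cells in 96-well plates for 48 hours, and percent growth was recorded.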 A number with no mark means an inactive call. Activity calls are given as the source filed them. How the source made its calls: active means growth percent below 10; inactive means the rest.

Holding throughout (assay): NCI-60 one-dose screen, 48 h (100 = growth as untreated, 0 = no growth, -100 = all killed)
Holding throughout (conditions): 10 µM unless noted

The test system of experiment [1] is SR leukemia.
The subject of experiment [2] is RPMI-8226 leukemia.
In experiment [3] the test system is OVCAR-8 ovarian.
Experiment [4] deals with OVCAR-5 ovarian.
For experiment [5], the system named is OVCAR-4 ovarian.
The test system of experiment [6] is SK-OV-3 ovarian.
Experiment [7] relates to IGROV1 ovarian.
The test system of experiment [8] is OVCAR-3 ovarian.
In experiment [9] the test system is HS 578T breast.
The test system of experiment [10] is NCI/ADR-RES ovarian.

`C=C(C)[C@@H]1CC[C@]2(C(=O)N3CCN(C)CC3)CC[C@]3(C)[C@H](CC[C@@H]4[C@@]5(C)C/C(=C/c6ccc(C(F)(F)F)cc6)C(=O)C(C)(C)[C@@H]5CC[C@]43C)[C@@H]12`: the growth in experiment [1] is 76.9%; in experiment [2], 86.1%; in [3] it was 97.4%; in experiment [4] it was 94.9%; in [5] it was 103%; in [6], 101%. Also, the growth in experiment [7] is 102%; in experiment [8], 103%; in experiment [9], 99.4%; in [10], 96.8%.
For `Nc1c2c(nc3ccc(Cl)cc13)CC(c1ccccc1)CC2=O` (stereo not given), the growth in experiment [1] was 14.3%; in [2], 25.8%; in experiment [3], 72.1%; in [4], 73.2%; in experiment [5], 89.2%; in experiment [6], 76.9%. Further, the growth is 38.3% in experiment [7], 20.6% in [8], 73.5% in experiment [9] and 22.5% in [10].
Turning to `O=S(=O)(NCCNc1cc(-c2cn(-c3ccccc3)nc2-c2cccc(O)c2)ccn1)c1cccc(F)c1`, the growth was 18.9% in experiment [1]; 22.9% in experiment [2]; 34.2% in [3]; 54.8% in experiment [4]; 39.4% in experiment [5]; 50.3% in [6]. The growth in experiment [7] was 43.5%; in [8], 50.8%; in experiment [9], 37.6%; in experiment [10] it was 33.1%.
For `CC1(C)NC2=C(C(Nc3cccnc3)N1)C(c1ccc([N+](=O)[O-])cc1)C(C(=O)c1ccc(N=[N+]=[N-])cc1)O2` (stereo not given), the growth in experiment [1] was 102%; in [2], 115%; in experiment [3], 101%; in experiment [4] it was 97.6%; in [5] it was 117%; in experiment [6], 108%. Besides, the growth in experiment [7] is 104%; in [8], 110%; in experiment [9], 102%; in experiment [10] it was 109%.
On to `CN(C)c1ccc(N=C2C=CC(=O)C=C2)cc1`, for which the growth in [1] is 25.9%; in experiment [2] it was 61.1%; in [3], 81.7%; in [4], 120%; in experiment [5], 70.4%; in [6] it was 99.7%. In addition, the growth in [7] was 96.5%; in [8] it was -14.8% (active); in experiment [9], 72.5%; in experiment [10], 90.8%.
`COC(=O)[C@]12CC[C@@H](C(C)=O)[C@@H]1[C@H]1CC[C@@H]3[C@@]4(C)C/C(=C/c5cccnc5)C(=O)C(C)(C)[C@@H]4CC[C@@]3(C)[C@]1(C)CC2`: the growth in experiment [1] is 12.3%; in experiment [2] it was 2.88% (active); in experiment [3], 38.7%; in experiment [4], 114%; in [5], 26.7%; in [6], 93.7%. Further, the growth in experiment [7] is 85.8%; in [8], 49%; in [9], 74.8%; in experiment [10], 52.5%.
Consider `N#C/C(=C\c1ccc(-c2ccc(Br)cc2)o1)c1nc(-c2ccco2)cs1`, for which the growth was 95.6% in [1]; 61.4% in [2]; 99.8% in experiment [3]; 63.4% in experiment [4]; -6.53% (active) in [5]; 91% in [6]. The growth is 60.9% in [7], 106% in experiment [8], 100% in experiment [9] and 99.8% in experiment [10].
As for `CCN(CC)C(=O)CCCCCn1c2ccccc2c2c3c(c4c5ccccc5[nH]c4c21)C(=O)N(O)C3=O`, the growth in experiment [1] was 5.8% (active); in experiment [2], 16.1%; in experiment [3], 20.8%; in [4] it was 104%; in [5] it was 56.6%; in experiment [6], 79.5%. Also, the growth in experiment [7] was 27.6%; in experiment [8] it was 46.5%; in experiment [9], 71.1%; in experiment [10] it was 12.7%.
Consider `NC1=NN(c2ccccc2)C(=O)/C1=C/c1ccc(Cl)cc1`, for which the growth in experiment [1] is 94.2%; in [2], 94.8%; in experiment [3], 99%; in [4], 98.1%; in experiment [5], 109%; in [6] it was 96.3%. For the same compound, the growth in experiment [7] is 99.4%; in [8], 108%; in [9], 106%; in experiment [10], 103%.
In the case of `COC(=O)[C@]12CC[C@@H](C)[C@H](C)[C@@H]1C1=CC[C@@H]3[C@@]4(C)C=C(O)C(=O)C(C)=C4CC[C@@]3(C)[C@]1(C)CC2`, the growth in [1] is 20.4%; in experiment [2] it was 1.56% (active); in [3] it was 37.9%; in experiment [4] it was 64.5%; in [5], 37.8%; in experiment [6], 61.7%. The growth was 53.6% in [7], 28.5% in experiment [8], 33.2% in experiment [9] and 38.8% in [10].
Turning to `CCCCCCCC(=O)SCC/C=C/[C@@H]1CC(=O)NCc2cccc(n2)CN(Cc2ccc3ccccc3c2)CC(=O)N[C@@H](C(C)C)C(=O)O1`, the growth in [1] was 3.23% (active); in experiment [2] it was 32.6%; in experiment [3], 22.7%; in experiment [4], 26.2%; in [5] it was 66.3%; in experiment [6], 24.5%. Besides, the growth was 53.2% in experiment [7], 47.3% in experiment [8], 34.9% in experiment [9] and 30.8% in experiment [10].
